Test results published in the supplement of paper PMC10849652.
The full data set covers some 7,900 targets. This sample favours those with a hit. About 0.6% of all pairs of compound and target were hits.

compound: CC1=C(C=C(C=C1)NC(=O)C2=CC(=CC=C2)C(C)(C)C#N)NC3=CC4=C(C=C3)N=CN(C4=O)C; assay: log2 fold change, soluble protein after heating vs DMSO (PISA); higher = thermal stabilisation; K562 cells, 10 uM, 30 min; active = over 0.2 and 3.5 SD of the protein, either way, in both replicates (recomputed)
Method in brief: (§1)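 K562 cells at 2×10^6 cells/mL were treated with 10 μM compound for 30 min. Aliquots were heated for 3 min across 48°C-58°C, pooled, and extracted in PBS with 0.5% NP-40 at 4°C; soluble protein was the supernatant after 21,000xg for 90 min. Soluble protein was quantified by TMTpro 16plex LC-MS/MS with channel sums equalised, and reported as log2 fold change in thermal stability against DMSO controls, with values from duplicates.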

Chain of UniProt Q9Y5L0 (Q9Y5L0 whole entry, looked up): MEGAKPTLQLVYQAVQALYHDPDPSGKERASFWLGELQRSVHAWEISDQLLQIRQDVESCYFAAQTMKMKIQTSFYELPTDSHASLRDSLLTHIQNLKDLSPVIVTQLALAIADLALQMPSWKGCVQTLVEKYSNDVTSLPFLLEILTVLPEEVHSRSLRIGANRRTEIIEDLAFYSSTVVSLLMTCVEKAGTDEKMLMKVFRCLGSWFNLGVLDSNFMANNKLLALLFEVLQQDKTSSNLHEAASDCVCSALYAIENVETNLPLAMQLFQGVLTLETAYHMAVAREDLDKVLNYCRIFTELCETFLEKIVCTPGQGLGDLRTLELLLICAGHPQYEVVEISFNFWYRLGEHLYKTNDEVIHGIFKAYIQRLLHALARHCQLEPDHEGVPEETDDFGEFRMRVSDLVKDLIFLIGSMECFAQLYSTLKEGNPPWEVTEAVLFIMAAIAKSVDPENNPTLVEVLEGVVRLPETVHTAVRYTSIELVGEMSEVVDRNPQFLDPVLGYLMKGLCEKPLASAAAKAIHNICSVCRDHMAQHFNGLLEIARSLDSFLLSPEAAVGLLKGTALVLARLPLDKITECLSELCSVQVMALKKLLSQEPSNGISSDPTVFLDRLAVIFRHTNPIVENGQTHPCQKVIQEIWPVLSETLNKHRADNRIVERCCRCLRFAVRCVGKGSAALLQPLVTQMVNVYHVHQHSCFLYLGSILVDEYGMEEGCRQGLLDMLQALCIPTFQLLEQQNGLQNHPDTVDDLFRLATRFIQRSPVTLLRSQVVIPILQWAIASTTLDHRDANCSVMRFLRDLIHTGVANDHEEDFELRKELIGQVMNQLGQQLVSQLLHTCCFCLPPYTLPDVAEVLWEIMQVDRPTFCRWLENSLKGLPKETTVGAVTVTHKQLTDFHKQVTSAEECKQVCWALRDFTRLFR
Chain of UniProt Q6PID6 (Q6PID6 whole entry, looked up): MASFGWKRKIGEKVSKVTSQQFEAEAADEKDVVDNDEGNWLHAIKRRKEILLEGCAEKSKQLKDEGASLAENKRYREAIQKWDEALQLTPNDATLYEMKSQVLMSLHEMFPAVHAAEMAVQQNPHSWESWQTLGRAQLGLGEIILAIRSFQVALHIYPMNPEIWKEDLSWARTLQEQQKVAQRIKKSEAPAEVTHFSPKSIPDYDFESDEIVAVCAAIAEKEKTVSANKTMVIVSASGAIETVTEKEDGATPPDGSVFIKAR
Chain of UniProt Q9H267 (Q9H267 whole entry, looked up): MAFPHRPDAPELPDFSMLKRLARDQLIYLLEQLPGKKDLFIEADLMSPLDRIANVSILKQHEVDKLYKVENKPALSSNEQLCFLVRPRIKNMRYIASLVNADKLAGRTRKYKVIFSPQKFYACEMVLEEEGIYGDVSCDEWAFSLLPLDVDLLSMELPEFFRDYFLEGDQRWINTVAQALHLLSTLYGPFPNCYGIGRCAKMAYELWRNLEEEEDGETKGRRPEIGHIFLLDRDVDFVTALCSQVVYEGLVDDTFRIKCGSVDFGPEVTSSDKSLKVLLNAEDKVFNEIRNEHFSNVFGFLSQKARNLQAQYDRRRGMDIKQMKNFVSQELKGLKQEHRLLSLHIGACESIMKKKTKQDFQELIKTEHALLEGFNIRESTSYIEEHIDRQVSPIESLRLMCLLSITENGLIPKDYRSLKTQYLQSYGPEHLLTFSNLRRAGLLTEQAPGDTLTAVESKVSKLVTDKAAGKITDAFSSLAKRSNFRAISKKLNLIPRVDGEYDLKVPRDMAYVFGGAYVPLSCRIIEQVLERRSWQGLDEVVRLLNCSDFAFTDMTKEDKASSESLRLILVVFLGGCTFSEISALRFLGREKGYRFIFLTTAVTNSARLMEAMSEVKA
Chain of UniProt Q5BJH2 (Q5BJH2 whole entry, looked up): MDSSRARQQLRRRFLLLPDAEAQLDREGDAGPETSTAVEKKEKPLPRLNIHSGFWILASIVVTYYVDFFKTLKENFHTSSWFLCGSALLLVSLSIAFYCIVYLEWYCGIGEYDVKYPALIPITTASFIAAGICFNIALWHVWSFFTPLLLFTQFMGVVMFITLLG
Chain of UniProt Q9Y5K5 (Q9Y5K5 whole entry, looked up): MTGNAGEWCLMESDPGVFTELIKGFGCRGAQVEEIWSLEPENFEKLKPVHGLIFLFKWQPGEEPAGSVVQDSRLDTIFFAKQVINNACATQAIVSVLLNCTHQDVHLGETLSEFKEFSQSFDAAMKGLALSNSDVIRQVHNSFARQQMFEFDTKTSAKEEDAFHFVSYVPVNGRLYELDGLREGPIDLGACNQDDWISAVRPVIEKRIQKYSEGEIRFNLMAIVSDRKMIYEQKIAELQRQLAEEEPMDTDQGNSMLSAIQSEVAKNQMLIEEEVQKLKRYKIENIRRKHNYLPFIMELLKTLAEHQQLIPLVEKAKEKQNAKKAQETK
Chain of UniProt Q7Z7N9 (Q7Z7N9 whole entry, looked up): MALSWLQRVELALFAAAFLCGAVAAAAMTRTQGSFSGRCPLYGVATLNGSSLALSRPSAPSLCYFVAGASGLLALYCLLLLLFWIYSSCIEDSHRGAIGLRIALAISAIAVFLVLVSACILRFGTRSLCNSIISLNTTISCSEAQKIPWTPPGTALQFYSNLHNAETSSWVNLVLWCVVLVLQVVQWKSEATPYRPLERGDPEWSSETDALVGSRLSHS
Chain of UniProt P49815 (P49815 whole entry, looked up): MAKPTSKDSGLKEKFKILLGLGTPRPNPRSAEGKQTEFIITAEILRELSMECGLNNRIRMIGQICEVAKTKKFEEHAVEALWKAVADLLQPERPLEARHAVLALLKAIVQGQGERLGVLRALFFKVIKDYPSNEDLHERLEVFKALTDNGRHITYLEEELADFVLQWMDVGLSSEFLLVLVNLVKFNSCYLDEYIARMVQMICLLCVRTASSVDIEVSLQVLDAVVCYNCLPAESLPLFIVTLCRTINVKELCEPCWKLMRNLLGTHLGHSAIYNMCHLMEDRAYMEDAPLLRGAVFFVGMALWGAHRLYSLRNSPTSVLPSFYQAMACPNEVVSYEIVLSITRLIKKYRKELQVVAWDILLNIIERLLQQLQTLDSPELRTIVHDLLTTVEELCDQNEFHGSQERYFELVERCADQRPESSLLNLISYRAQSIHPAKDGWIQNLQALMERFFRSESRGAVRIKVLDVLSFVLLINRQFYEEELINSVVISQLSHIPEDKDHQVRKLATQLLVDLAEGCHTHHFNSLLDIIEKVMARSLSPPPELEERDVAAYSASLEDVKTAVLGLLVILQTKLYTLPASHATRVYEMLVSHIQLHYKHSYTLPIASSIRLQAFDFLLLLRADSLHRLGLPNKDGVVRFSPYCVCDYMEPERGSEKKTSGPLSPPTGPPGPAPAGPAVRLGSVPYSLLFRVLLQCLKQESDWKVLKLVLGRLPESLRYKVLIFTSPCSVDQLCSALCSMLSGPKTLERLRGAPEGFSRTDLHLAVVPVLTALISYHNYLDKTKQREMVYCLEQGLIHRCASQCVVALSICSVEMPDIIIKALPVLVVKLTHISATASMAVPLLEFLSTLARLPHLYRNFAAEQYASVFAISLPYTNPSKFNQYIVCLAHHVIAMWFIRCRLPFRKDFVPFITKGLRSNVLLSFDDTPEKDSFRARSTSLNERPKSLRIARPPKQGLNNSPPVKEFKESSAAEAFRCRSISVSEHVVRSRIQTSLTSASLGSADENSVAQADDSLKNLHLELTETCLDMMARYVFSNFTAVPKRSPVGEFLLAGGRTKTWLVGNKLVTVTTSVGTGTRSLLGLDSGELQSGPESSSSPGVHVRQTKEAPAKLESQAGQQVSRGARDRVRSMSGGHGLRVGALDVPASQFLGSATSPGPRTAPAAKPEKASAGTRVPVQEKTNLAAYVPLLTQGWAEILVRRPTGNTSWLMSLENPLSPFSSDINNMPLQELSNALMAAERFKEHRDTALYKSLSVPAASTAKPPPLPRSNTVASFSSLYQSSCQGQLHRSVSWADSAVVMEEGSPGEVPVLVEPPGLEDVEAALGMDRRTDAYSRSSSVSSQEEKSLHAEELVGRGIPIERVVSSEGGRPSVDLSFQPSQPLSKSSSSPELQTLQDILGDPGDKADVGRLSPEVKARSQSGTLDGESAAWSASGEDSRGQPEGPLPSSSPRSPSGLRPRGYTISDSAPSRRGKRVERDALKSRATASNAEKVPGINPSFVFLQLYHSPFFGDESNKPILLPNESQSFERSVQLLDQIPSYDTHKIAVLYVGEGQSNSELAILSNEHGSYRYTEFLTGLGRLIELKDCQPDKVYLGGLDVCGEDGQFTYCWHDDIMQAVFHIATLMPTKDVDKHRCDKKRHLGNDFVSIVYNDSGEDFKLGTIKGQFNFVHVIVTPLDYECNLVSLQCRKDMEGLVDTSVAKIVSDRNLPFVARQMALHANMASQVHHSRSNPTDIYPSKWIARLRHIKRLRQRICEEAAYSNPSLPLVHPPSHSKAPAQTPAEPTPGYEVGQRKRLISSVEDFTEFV
Chain of UniProt Q92890 (Q92890 whole entry, looked up): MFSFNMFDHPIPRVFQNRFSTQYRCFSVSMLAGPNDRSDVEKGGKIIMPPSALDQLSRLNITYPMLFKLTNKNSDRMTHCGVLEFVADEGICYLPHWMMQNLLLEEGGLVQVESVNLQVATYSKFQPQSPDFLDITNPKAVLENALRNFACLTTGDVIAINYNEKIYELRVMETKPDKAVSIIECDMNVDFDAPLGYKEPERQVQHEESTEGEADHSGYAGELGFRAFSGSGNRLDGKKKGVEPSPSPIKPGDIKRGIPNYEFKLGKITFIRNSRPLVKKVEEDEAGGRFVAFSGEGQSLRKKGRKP
Chain of UniProt Q9NX01 (Q9NX01 whole entry, looked up): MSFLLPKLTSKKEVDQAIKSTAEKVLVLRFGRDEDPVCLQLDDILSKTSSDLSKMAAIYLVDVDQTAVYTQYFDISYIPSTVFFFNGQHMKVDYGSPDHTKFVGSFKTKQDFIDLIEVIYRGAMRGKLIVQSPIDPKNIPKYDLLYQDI
Chain of UniProt Q99757 (Q99757 whole entry, looked up): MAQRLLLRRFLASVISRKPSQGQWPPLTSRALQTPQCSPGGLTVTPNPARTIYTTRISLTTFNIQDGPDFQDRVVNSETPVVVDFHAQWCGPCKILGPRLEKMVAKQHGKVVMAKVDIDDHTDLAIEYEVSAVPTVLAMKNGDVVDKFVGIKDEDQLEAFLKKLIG

Row | Target | log2 fold change
1 | UXT isoform 2 (UniProt Q9UBK9) | 0.008 (inactive)
2 | TMEM128 (UniProt Q5BJH2) | -0.023 (inactive)
3 | TMEM164 (UniProt Q5U3C3) | 0.288 (inactive)
4 | TXN2 (UniProt Q99757) | -0.05 (inactive)
5 | WDR37 isoform 2 (UniProt Q9Y2I8) | 0.013 (inactive)
6 | UBA52 (UniProt P62987) | -0.046 (inactive)
7 | TRIM44 (UniProt Q96DX7) | 0.059 (inactive)
8 | USP15 (UniProt Q9Y4E8) | 0.025 (inactive)
9 | UTP3 (UniProt Q9NQZ2) | -0.016 (inactive)
10 | TTC33 (UniProt Q6PID6) | -0.046 (inactive)
11 | UFD1 isoform 1 (UniProt Q92890) | 0.02 (inactive)
12 | TXNL4B (UniProt Q9NX01) | -0.037 (inactive)
13 | TMEM189-UBE2V1 (UniProt I3L0A0) | -0.067 (inactive)
14 | WARS1 (UniProt G3V277) | 0.02 (inactive)
15 | UNC119B (UniProt A6NIH7) | 0.293 (inactive)
16 | TSEN2 (UniProt Q8NCE0) | 0.306 (active)
17 | UCHL5 isoform 3 (UniProt Q9Y5K5) | -0.09 (inactive)

Row | Target | log2 fold change
18 | TMEM184C (UniProt Q9NVA4) | -0.07 (inactive)
19 | TMEM106B (UniProt Q9NUM4) | -0.029 (inactive)
20 | UBIAD1 (UniProt Q9Y5Z9) | -0.03 (inactive)
21 | UBE4A isoform 2 (UniProt Q14139) | -0.064 (inactive)
22 | UCHL5 (UniProt Q9Y5K5) | 0.014 (inactive)
23 | VPS33B (UniProt Q9H267) | -0.05 (inactive)
24 | VPS33A (UniProt Q96AX1) | -0.013 (inactive)
25 | VPS18 (UniProt Q9P253) | 0.051 (inactive)
26 | VKORC1 (UniProt Q9BQB6) | 0.064 (inactive)
27 | TNFRSF8 (UniProt P28908) | -0.047 (inactive)
28 | TXNRD1 (UniProt Q16881) | 0.032 (inactive)
29 | WDCP (UniProt Q9H6R7) | 0.003 (inactive)
30 | TSC2 (UniProt P49815) | -0.09 (inactive)
31 | TNPO3 (UniProt Q9Y5L0) | 0.028 (inactive)
32 | UBE3B (UniProt Q7Z3V4) | 0.142 (inactive)
33 | TMEM179B (UniProt Q7Z7N9) | -0.233 (inactive)

compound: CC1=C(C=C(C=C1)NC(=O)C2=CC(=CC=C2)N(C)C)NC(=O)C3=CC=C(C=C3)O; assay: as above
Method in brief: as §1

Row | Target | log2 fold change
34 | UXT isoform 2 (UniProt Q9UBK9) | 0.003 (inactive)
35 | TMEM128 (UniProt Q5BJH2) | -0.006 (inactive)
36 | VWA3B isoform 6 (UniProt Q502W6) | 0.104 (inactive)
37 | TXN2 (UniProt Q99757) | -0.018 (inactive)
38 | WDR37 isoform 2 (UniProt Q9Y2I8) | 0.068 (inactive)
39 | UBA52 (UniProt P62987) | 0.024 (inactive)
40 | TRIM44 (UniProt Q96DX7) | -0.055 (inactive)
41 | USP15 (UniProt Q9Y4E8) | -0.044 (inactive)
42 | UTP3 (UniProt Q9NQZ2) | 0.008 (inactive)
43 | TTC33 (UniProt Q6PID6) | -0.025 (inactive)
44 | WDR75 (UniProt Q8IWA0) | 0.007 (inactive)
45 | UFD1 isoform 1 (UniProt Q92890) | -0.025 (inactive)
46 | TXNL4B (UniProt Q9NX01) | -0.088 (inactive)
47 | TMEM189-UBE2V1 (UniProt I3L0A0) | 0.017 (inactive)
48 | UNC119B (UniProt A6NIH7) | -0.057 (inactive)
49 | TSEN2 (UniProt Q8NCE0) | 0.015 (inactive)

Row | Target | log2 fold change
50 | UCHL5 isoform 3 (UniProt Q9Y5K5) | -0.145 (inactive)
51 | TMEM184C (UniProt Q9NVA4) | 0.028 (inactive)
52 | UBIAD1 (UniProt Q9Y5Z9) | 0.059 (inactive)
53 | UBE4A isoform 2 (UniProt Q14139) | -0.058 (inactive)
54 | UCHL5 (UniProt Q9Y5K5) | -0.07 (inactive)
55 | VPS33B (UniProt Q9H267) | -0.037 (inactive)
56 | VPS33A (UniProt Q96AX1) | -0.074 (inactive)
57 | VPS18 (UniProt Q9P253) | -0.025 (inactive)
58 | VKORC1 (UniProt Q9BQB6) | -0.04 (inactive)
59 | TNFRSF8 (UniProt P28908) | 0.01 (inactive)
60 | TXNRD1 (UniProt Q16881) | 0.006 (inactive)
61 | WDCP (UniProt Q9H6R7) | 0.013 (inactive)
62 | TSC2 (UniProt P49815) | 0.004 (inactive)
63 | TNPO3 (UniProt Q9Y5L0) | 0.004 (inactive)
64 | UBE3B (UniProt Q7Z3V4) | 0.086 (inactive)
65 | TMEM179B (UniProt Q7Z7N9) | -0.003 (inactive)

compound: CC1=CC=C(C=C1)SC2=C3C=C(SC3=CN=C2)C(=O)N; assay: as above
Method in brief: as §1

Row | Target | log2 fold change
66 | UXT isoform 2 (UniProt Q9UBK9) | 0.039 (inactive)
67 | TMEM128 (UniProt Q5BJH2) | -0.005 (inactive)
68 | VWA3B isoform 6 (UniProt Q502W6) | 0.072 (inactive)
69 | TMEM164 (UniProt Q5U3C3) | 0.05 (inactive)
70 | TXN2 (UniProt Q99757) | -0.009 (inactive)
71 | WDR37 isoform 2 (UniProt Q9Y2I8) | -0.019 (inactive)
72 | UBA52 (UniProt P62987) | -0.107 (inactive)
73 | TRIM44 (UniProt Q96DX7) | 0.06 (inactive)
74 | USP15 (UniProt Q9Y4E8) | 0.023 (inactive)
75 | UTP3 (UniProt Q9NQZ2) | -0.094 (inactive)
76 | TTC33 (UniProt Q6PID6) | -0.059 (inactive)
77 | WDR75 (UniProt Q8IWA0) | 0.043 (inactive)
78 | UFD1 isoform 1 (UniProt Q92890) | 0.037 (inactive)
79 | TXNL4B (UniProt Q9NX01) | -0.002 (inactive)
80 | TMEM189-UBE2V1 (UniProt I3L0A0) | 0.006 (inactive)
81 | UNC119B (UniProt A6NIH7) | 0.241 (inactive)
82 | TSEN2 (UniProt Q8NCE0) | 0.014 (inactive)

Row | Target | log2 fold change
83 | UCHL5 isoform 3 (UniProt Q9Y5K5) | 0.048 (inactive)
84 | TMEM106B (UniProt Q9NUM4) | 0.161 (inactive)
85 | UBIAD1 (UniProt Q9Y5Z9) | 0.004 (inactive)
86 | UBE4A isoform 2 (UniProt Q14139) | -0.029 (inactive)
87 | UCHL5 (UniProt Q9Y5K5) | 0.019 (inactive)
88 | VPS33B (UniProt Q9H267) | -0.015 (inactive)
89 | VPS33A (UniProt Q96AX1) | -0.016 (inactive)
90 | VPS18 (UniProt Q9P253) | -0.029 (inactive)
91 | VKORC1 (UniProt Q9BQB6) | 0.001 (inactive)
92 | TNFRSF8 (UniProt P28908) | -0.076 (inactive)
93 | TXNRD1 (UniProt Q16881) | 0.021 (inactive)
94 | WDCP (UniProt Q9H6R7) | -0.103 (inactive)
95 | TSC2 (UniProt P49815) | -0.076 (inactive)
96 | TNPO3 (UniProt Q9Y5L0) | 0.057 (inactive)
97 | UBE3B (UniProt Q7Z3V4) | -0.03 (inactive)
98 | TMEM179B (UniProt Q7Z7N9) | 0.011 (inactive)
